Results from PubChem BioAssay (EPA / NIEHS).
Inconclusive results are not listed. Active and inactive are the calls of the source. How the source made its calls: active means hit-call score of the fitted dose curve at least 0.9, where 1 is the maximum; inconclusive means response in the unintended direction; inactive means score below 0.9. Peptide text beside a SMILES is read from it.

assay: ATG_M_32_TRANS: Attagene TRANS-FACTORIAL HepG2 Assay for M32 Transcription Factor (Internal Marker) (AID 2282984); conditions: HepG2 Attagene TRANS M32 internal marker reporter
Protocol: ATG_TRANS is a cell-based, multiplexed-readout assay that uses HepG2, a human liver cell line, with measurements taken at 24 hours after chemical dosing in a 24-well plate.ATG_M_32_TRANS is one of 30 assay component(s) measured or calculated from the ATG_TRANS assay. It is designed to make measurements of mRNA induction, a form of inducible reporter, as detected with fluorescence intensity signals by Reverse transcription polymerase chain reaction (RT-PCR) and Capillary electrophoresis technology.Data from the assay component ATG_M_32_TRANS was analyzed into 1 assay endpoint. This assay endpoint, ATG_M_32_TRANS, was analyzed in the positive analysis fitting direction relative to DMSO as the negative control and baseline of activity. Using a type of inducible reporter, measures of mRNA for gain-of-signal activity can be used to understand the background control at the transcription factor-level as they relate to the gene . Furthermore, this assay endpoint can be referred to as a secondary readout, because this assay has produced multiple assay endpoints where this one serves a background control function. To generalize the intended target to other relatable targets, this assay endpoint is annotated to the background measurement intended target family, where the subfamily is internal marker.
Human liver HepG2 cells are transiently transfected with multiple reporter transcription units (MRTUs) in 6-well plates using FuGene 6 reagent (Roche; 3 ml FuGene/1 mg DNA). The MRTU constructs are regulated by a cis-regulating element (promoter). […] A major difference between the CIS and TRANS system is that in CIS activities of endogenous TFs are measured, whereas the TRANS assay evaluates changes in activities of exogenous, chimeric NR-Gal4 proteins. […] At the end of 24 hour incubation, total RNA was isolated using TriZol reagent (Invitrogen). The isolated RNA is then reverse-transcribed using oligo(dT) primer and Mo-MLV reverse transcriptase (Invitrogen) with DNAse I (Ambion) treatment for 30 min. The one-tenth of the produced cDNA was amplified by PCR using Taq DNA polymerase (Invitrogen) and two reporter sequence-specific primers. The PCR products were fluorescently labeled by primer extension with 6-arboxyfluorescein (6-FAM) 5'-labeled reporter sequence-specific primer (2 min at 95 C, 20 s at 68 C and 10 min at 72 C) and these products were digested with 5U of HpaI (New England Biolabs) for 2h at 37 C. The fragments were purified using Qiaquick PCR columns (Qiagen), analyzed on an ABI 3130xL genetic analyzer (Applied Biosystems) with peak positions identified by using a set of X-rhodamine (ROX)-labeled MapMarker1000 molecular weight standards (BioVentures). The raw capillary electrophoresis data was processed using Attagraph software (Attagene).

Row | SMILES | outcome
1 | C=C(C)OC(C)=O | inactive
2 | CCN1CCCC1=O | inactive
3 | CCCCC/C=C\C/C=C\CCCCCCCC(=O)O | inactive
4 | CC(C)(C)C1CCC(=O)CC1 | inactive
5 | COC(=O)[C@H](Cc1ccccc1)NC(=O)[C@@H](N)CC(=O)O (H-Asp-Phe-OMe) | inactive
6 | CCCCOCCOCCOC(C)=O | inactive
7 | CC1C(C)(C)C2=C(C(=O)CCC2)C1(C)C (stereo not given) | inactive
8 | C=C(C)C1CC=C(C)CC1 (stereo not given) | inactive
9 | C=C1C[C@H]2[C@@H]3C=C(C)C4=CC(=O)CC[C@]4(C)[C@H]3CC[C@]2(C)[C@@]1(OC(C)=O)C(C)=O | inactive
10 | CC1(C)C(=O)N(CO)C(=O)N1CO | inactive
11 | CC/C=C\C/C=C\C/C=C\CCCCCCCC(=O)OC | inactive
12 | CCCC/C=C/C=C\C=O | inactive
13 | O=c1c(O)c(-c2ccc(O)cc2O)oc2cc(O)cc(O)c12 | inactive
14 | Nc1ccc(C(=O)OCCCOC(=O)c2ccc(N)cc2)cc1 | inactive
15 | O=C1c2ccccc2C(=O)c2cc(S(=O)(=O)O)ccc21 | inactive
16 | CCCCCC1=CCCC1=O | inactive
17 | O=C(Cl)c1ccc(C(=O)Cl)cc1 | inactive
18 | NNS(=O)(=O)c1ccc(Oc2ccc(S(=O)(=O)NN)cc2)cc1 | inactive
19 | Cc1cc(=O)[nH]c(=O)[nH]1 | inactive
20 | CC(C)=CCCC(C)=CC#N | inactive

Row | SMILES | outcome
21 | CCCSSCCC | inactive
22 | C=CC(=O)OCCCCCCCCCC | inactive
23 | CCCCOC(=O)CCC(C)=O | inactive
24 | CCc1cccc(C)c1N | inactive
25 | CC1=C(O)C(=O)C(C)O1 (stereo not given) | inactive
26 | CCc1cccc(C)c1N(C(=O)CS(=O)(=O)O)C(C)COC (stereo not given) | inactive
27 | CC(=O)C(C)C | inactive
28 | COC(C=C(C)CCC=C(C)C)OC | inactive
29 | Nc1ccc(Cl)c(N)c1 | inactive
30 | CCOC(=O)OC(=O)OCC | inactive
31 | CC(C)=CCl | inactive
32 | Nc1cccc(N)n1 | inactive
33 | COC(OC)(C(=O)c1ccccc1)c1ccccc1 | inactive
34 | CCCCC(CC)COS(=O)(=O)O (stereo not given) | inactive
35 | C=C[C@@]1(C)CC(=O)[C@]2(O)[C@@]3(C)[C@@H](O)CCC(C)(C)[C@@H]3[C@H](O)[C@H](OC(C)=O)[C@@]2(C)O1 | inactive
36 | Cn1cccc1 | inactive
37 | O=C(O)CC(C(=O)O)S(=O)(=O)O (stereo not given) | inactive
38 | CC(=O)OC1CCCCC1 | inactive
39 | CC(=O)OCC=C(C)C | inactive
40 | C=CC(=O)OCC(C)OCC(C)OCC(C)OC(=O)C=C (stereo not given) | inactive
